The values below come from the supplement of paper PMC9177965.

The assay relates to HT29 RNF43 G659fs (RNF43 659mut, CRISPR-edited). The assay is described as follows: cell viability activity relative to DMSO (negative = inhibition); higher = more viable cells (less growth inhibition). Particulars: 5 µM; 96 h. As for the experimental part: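 Broad Repurposing Library primary screen at a single dose of 5 uM. HT29 sg-Ctrl and HT29 RNF43 G659fs CRISPR-edited isogenic cells were seeded at 2500 cells/well in 384-well plates in duplicate and treated for 96 h. Viability was read by CellTiter-Glo and reported as % activity relative to DMSO, with MG132 as the positive control (negative = growth inhibition).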
Turning to `O=C(Nc1c[nH]nc1-c1nc2ccc(CN3CCOCC3)cc2[nH]1)NC1CC1`, the cell viability activity was -72.3%.
In the case of `COc1cc(OCc2cccc(-c3ccccc3)c2C)cc(OC)c1CN1CCCC[C@H]1C(=O)O` it was -24.2%; in that of `O=[N+]([O-])c1ccc2c(c1)S(=O)(=O)C=C2`, -95%.
As for `O=C(c1ccc(-c2ccc(Cl)cc2)o1)N(Cc1ccccn1)c1ccc(N2CCNCC2)cc1`, the figure is -45.7%.
In the case of `N#CC1(c2ccc(NC(=O)c3cccnc3NCc3ccncc3)cc2)CCCC1` it was -45.5%.
With `Nc1nc(Cl)nc2c1ncn2[C@@H]1O[C@H](CO)[C@@H](O)[C@@H]1F`, the cell viability activity was -30.3%.
As for `O=C(/C=C/c1ccc2ccccc2n1)c1ccncc1`, the figure is -68.9%; as for `COC(=O)C1=C(C)NC(C)=C(C(=O)OCCCN2CCC(c3ccccc3)(c3ccccc3)CC2)[C@@H]1c1cccc([N+](=O)[O-])c1`, -65.6%; as for `CC(=O)N1CCN(CCOc2ccc(C3CCN(C4=Nn5c(nnc5C(F)(F)F)CC4)CC3)cc2)CC1`, -32.3%.
As for `CCCCc1oc2ccccc2c1C(=O)c1cc(I)c(OCCN(CC)CC)c(I)c1`, the figure is -99.4%.
Take `Cc1cc(Nc2nc(N[C@@H](C)c3ccc(F)cc3)c(C#N)cc2F)n[nH]1`: the cell viability activity is -66.7%.
With `O=[N+]([O-])c1ccccc1S(=O)(=O)NCC1CCC(CNCC2CCc3ccccc3C2)CC1` (stereo unspecified), the cell viability activity was -63.8%.
As to `CSc1ccccc1Nc1nc(N2CCNCC2)nc2c(NCC3CC3)ncnc12`, the cell viability activity was -95.8%.
Turning to `CC(C)[C@H]1c2ccc(F)cc2CC[C@@]1(CCN(C)CCCc1nc2ccccc2[nH]1)OC(=O)C1CC1`, the cell viability activity is -90%.
As for `Cc1cc(OCc2nnc(SC3CCCC3)n2-c2cccnc2)ccc1-c1ccc(S(C)(=O)=O)cc1`, the figure is -86.4%.
As for `Nc1nc(=S)c2ncn([C@@H]3O[C@H](CO)[C@@H](O)[C@H]3O)c2[nH]1`, the cell viability activity was -80.3%.
As for `CCCCC(CC)CNC(=N)NC(=N)NCCCCCCNC(=N)NC(=N)NCC(CC)CCCC` (stereo unspecified), the figure is -90.6%; as for `Nc1ncnc2c1c(-c1cccc(OCc3ccccc3)c1)cn2C1CC(CN2CCCC2)C1` (stereo unspecified), -48%.
As for `COc1cc(F)c(F)c(Nc2ccc(I)cc2F)c1NS(=O)(=O)C1(C[C@H](O)CO)CC1`, the figure is -74.1%.
For `CC[C@H](CO)Nc1nc(NCc2ccc(-c3ccccn3)cc2)c2ncn(C(C)C)c2n1`, the cell viability activity is -92%.
Turning to `COc1ccc(NC(=O)c2ccc(-c3ccc(-c4noc(C)n4)cc3C)cc2)cc1OCCN(C)C`, the cell viability activity was -93.7%.
For `CCOc1ccccc1OC(c1ccccc1)C1CNCCO1` (stereo unspecified), the cell viability activity is -30.5%.
As to `COc1cc(NC(C)CCCN)c2ncccc2c1` (stereo unspecified), the cell viability activity was -52.7%.
Turning to `Cn1nccc1Nc1nccc(-c2ccn([C@H](CO)c3ccc(Cl)c(F)c3)c(=O)c2)n1`, the cell viability activity is -54.6%.
In the case of `Cc1ccc(C(=O)Nc2ccc(CN3CCN(C)CC3)c(C(F)(F)F)c2)cc1C#Cc1cnc2[nH]ncc2c1` it was -96.2%; in that of `Cc1cc(NC(=O)NCCN2CCC(O)(Cc3ccccc3)CC2)c2ccccc2n1`, -36.2%.
